# The list is not random: actives were taken first. Their share in the collection is about 0.92%.
# FEN1 inhibitor: blocks human flap endonuclease 1; P39748; Recombinant FEN1 flap cleavage, fluorescence, 15 min; Potency, µM (highest dose often 114 µM), hits mostly inhibitors; 390,000 tested, 0.35% active; further: nearly all actives have a fitted effect of over 65% in size
# Target sequence (P39748 whole entry, looked up): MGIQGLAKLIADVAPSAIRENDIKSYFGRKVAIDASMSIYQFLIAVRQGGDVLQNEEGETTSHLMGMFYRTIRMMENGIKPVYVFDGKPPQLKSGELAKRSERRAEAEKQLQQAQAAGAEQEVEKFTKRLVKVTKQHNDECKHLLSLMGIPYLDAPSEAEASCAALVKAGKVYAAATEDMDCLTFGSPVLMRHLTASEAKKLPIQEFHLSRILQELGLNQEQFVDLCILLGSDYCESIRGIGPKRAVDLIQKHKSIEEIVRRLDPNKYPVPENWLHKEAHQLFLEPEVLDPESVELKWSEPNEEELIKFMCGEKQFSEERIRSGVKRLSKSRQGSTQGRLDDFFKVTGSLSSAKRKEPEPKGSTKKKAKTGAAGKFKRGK
#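 Steps: FEN1 (10 nM) dispensed; compound added by pin tool; 15 min at room temperature; substrate added to 50 nM final; reads at 0 min and 15 min; data normalized and fitted (four-parameter Hill).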
# RECQ1 inh-1: inhibitors of human RECQ1 DNA helicase. RECQ1 DNA unwinding, red fluorescence kinetic read. 240,000 tested, 0.54% active. P46063. Potency, µM (doses to about 57.3 µM), actives largely listed as inhibitors; further: nearly all actives have a fitted effect of over 30% in size
#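 RECQ1T1 50 nM; forked duplex (20 bp + 30-nt ss tails) 200 nM, ATP 2 mM final; pH 8.0, 2 mM MgCl2, 2.5 ug/ml poly(dI-dC); 15 min compound preincubation; discontinuous kinetic read over 2 h at RT.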
# BLM helicase inh: Bloom syndrome helicase (human) inhibition. Potency, µM (doses to about 56.1 µM), actives largely listed as inhibitors. recombinant BLM DNA unwinding, fluorescence dequenching. P54132. AID 2528. 350,000 tested, 0.2% active; further: nearly all actives have a fitted effect of over 35% in size
# APE1 inh: APE1 (human) endonuclease inhibition. P27695. recombinant APE1, TAMRA/BHQ-2 abasic DNA cleavage fluorescence. Potency, µM (top dose mostly 65.8 µM), usual class: inhibitors. 350,000 tested, 0.35% active; further: nearly all actives have a fitted effect of over 55% in size
# Target sequence (P27695 whole entry, looked up): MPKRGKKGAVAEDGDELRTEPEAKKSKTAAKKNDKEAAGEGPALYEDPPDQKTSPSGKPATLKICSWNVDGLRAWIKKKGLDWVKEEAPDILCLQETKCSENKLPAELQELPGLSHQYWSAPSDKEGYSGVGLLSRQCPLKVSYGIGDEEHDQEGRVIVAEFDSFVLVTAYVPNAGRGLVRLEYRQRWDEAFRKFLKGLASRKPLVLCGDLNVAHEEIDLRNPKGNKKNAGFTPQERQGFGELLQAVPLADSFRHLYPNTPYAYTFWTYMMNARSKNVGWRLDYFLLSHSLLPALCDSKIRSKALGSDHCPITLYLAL
#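 Substrate: short duplex with […] THF abasic site, 5'-TAMRA and 3'-BHQ-2, 50 nM final. APE1 at 0.75 nM, preincubated 15 min RT with compound. Fluorescence increase from first to third read measured activity.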
# TDP1 block: inhibitors of human tyrosyl-DNA phosphodiesterase TDP1; Q9NUW8; recombinant TDP1, AlphaScreen DNA substrate cleavage; Potency, µM (top dose mostly 130 µM), actives largely listed as inhibitors; 350,000 tested, 0.28% active; AID 485290; further: nearly all actives have a fitted effect of over 40% in size
#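 Tdp1 1 nM final; 15 min RT w/ cpd; substrate 15 nM, 5 min; beads 10 ug/ml, 10 min; AlphaScreen read. Neg ctrl: no enzyme.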
# RECQ1 conf: confirmation of human RECQ1 helicase inhibitors; shares compounds with RECQ1 inh-1; RECQ1 helicase DNA unwinding, fluorescence; Potency, µM (highest dose often 229 µM), actives largely listed as inhibitors; 610 tested, 28% active; AID 2708; further: nearly all actives have a fitted effect of over 45% in size
# ADP FP counter: counter-screen for RECQ1 inhibitors: ADP displacement; AID 2711; shares compounds with RECQ1 inh-1; ADP fluorescence polarization displacement counterscreen; 530 tested, 27% active; Potency, µM (titrated, usually from 228 µM), most hits filed as inhibitors; further: nearly all actives have a fitted effect of over 45% in size
# RECQ1 inh-2: confirmation of human RECQ1 helicase inhibitors; shares compounds with RECQ1 inh-1; recombinant RECQ1 DNA unwinding, red fluorescence; Potency, µM (series often up to 119 µM), hits mostly inhibitors; 1,100 tested, 15% active; AID 504841; further: nearly all actives have a fitted effect of over 50% in size
# A number is an active result; 0 = inactive; ? = inconclusive; - = not tested or not shown; ! = not active in a repeat; [ ] = another dose, or the depositor's remark. The call rests on the fitted dose curve; in most records, active means well fitted curve in the direction sought with a large enough effect; inconclusive means small, poorly fitted or top-dose-only effect, or another doubt; inactive means no such curve, though single readings can be large; an effect the other way counts as inactive or inconclusive.
SMILES,FEN1 inhibitor,RECQ1 inh-1,BLM helicase inh,APE1 inh,TDP1 block,RECQ1 inh-2,others
C=CCOC(=O)C1C(=O)CC(C)(O)C(C(=O)OCC=C)C1c1ccc(N(C)C)cc1 (configuration not stated),0,?,0,0,0,0,
CCOC(=O)c1cc2c(=O)n3ccccc3nc2n(Cc2ccco2)c1=NC(=O)c1cccc(OC)c1,0,0,?,0,0,-,
CN(c1ccc(Cl)cc1)c1cc(=O)n(C)c2ccccc12,?,0,0,0,0,-,
CC(C)N1CCc2c(sc(NC(=O)c3nc4ccccc4s3)c2C(N)=O)C1,0,0,0,0,0,-,
O=C(Nc1nnc(C2CC2)s1)C1CC(=O)N(c2ccc3c(c2)OCCO3)C1 (configuration not stated),0,28µM,0,?,-,?,
Cc1ccnc(NS(=O)(=O)c2ccc(NC(=O)Cc3cccs3)cc2)n1,?,25µM,0,?,0,?,
CC1=NN(c2ccc(Cl)c(C(=O)O)c2)C(=O)C1,?,0,0,?,-,-,
C=CCn1c(NC(=O)c2ccc(Br)o2)c(S(=O)(=O)c2ccccc2)c2nc3ccccc3nc21,0,?,?,?,0,0,
O=C(O)CCC(=O)Nc1nc2nccc(-c3ccccc3)n2n1,0,0,0,?,0,-,RECQ1 conf=?;ADP FP counter=0
CN(Cc1ccccc1)C(=O)CCNS(=O)(=O)c1ccc2c(c1)oc(=O)n2C,0,35µM,0,?,0,?,
CCCCCc1c2c(cc(O)c1C(=O)O)OC(=O)c1cc(C(=O)CCCC)c(OC)cc1O2,?,13µM,0,?,0,?,
Cn1cccc1CC(=O)N/N=C\c1c2ccccc2cc2ccccc12,0,0,0,0,0,-,
O=C(Cc1cccs1)Nc1ccc(S(=O)(=O)Nc2ncccn2)cc1,?,?,0,?,-,?,
CCCCC(=O)Nc1sc2c(c1-c1nc3ccccc3s1)CCN(C(C)=O)C2,-,0,0,0,0,-,
CN(C)c1cccc(S(=O)(=O)N2CCN(S(=O)(=O)c3ccc4c(c3)OCCO4)CC2)c1,-,-,-,-,0,-,
O=C(OCC#CCSc1nnc(-c2cccc3ccccc23)o1)c1sc2ccccc2c1Cl,-,-,-,-,0,-,
CCOC(=O)c1cc2c(=O)n3ccccc3nc2n(Cc2ccco2)c1=NC(=O)c1ccc(OC)cc1,79µM!,?,?,0,0,0,
Nc1ccc(C(=O)O)c(O)c1 (tested in a mixture with another compound),-,0,0,0,0,-,
O=C(O)c1c(Cl)c(Cl)c(Cl)c(Cl)c1-c1c2cc(I)c(=O)c(I)c-2oc2c(I)c(O)c(I)cc12,-,14µM,14µM,14µM,0,-,RECQ1 conf=45µM;ADP FP counter=0.89µM
COc1ccc(CCNC(=O)C(=O)c2c[nH]c3ccccc23)cc1,-,0,-,0,0,-,
O=C(c1ccc(Cl)cc1)N1CCN(c2cccc3[nH]ccc23)CC1,0,?,0,?,0,0,
CCCCCc1c2c(cc(O)c1C(=O)O)OC(=O)c1c(cc(OC)cc1C(=O)CCCC)O2,0,?,0,0,0,?,
O=c1c2c(nc3n1CCCCC3)sc1c(O)c(Br)ccc12,0,0,0,0,0,-,
O=C(NCCCN1CCCCCC1)C(c1ccccc1)C1CCCCC1 (configuration not stated),-,0,-,0,?,-,
Cc1ccccc1N=C/C=C1\N(C)c2ccccc2C1(C)C,0,?,0,?,0,0,
SMILES,FEN1 inhibitor,RECQ1 inh-1,BLM helicase inh,APE1 inh,TDP1 block,RECQ1 inh-2,others
CCOC(=O)CSc1nnc(-c2cc(OC)c(OC)c(OC)c2)o1,0,0,0,0,0,-,
CCn1c(SCC(=O)NCc2ccco2)nc2ccccc2c1=O,0,?,0,0,0,0,
O=C(O)CC/C(=C/c1cccc(NC(=O)c2ccccc2Cl)c1)c1nc2ccccc2s1,0,-,-,-,-,-,
O=C(c1ccccc1)c1ccc(OCCCN2CCCC2)cc1,0,0,0,0,0,-,
COC1OC(COC(=O)c2ccccc2)C(OC(=O)c2ccccc2)C1OC(=O)c1ccccc1 (configuration not stated),0,-,0,0,-,-,
COc1ccc(OC)c(CNc2ncnc3c2nc2n3CCCC2)c1,0,-,0,-,0,-,
COc1ccc2cc(C)c3nnc(SCC(=O)Nc4cc(OC)c(OC)cc4C(=O)O)n3c2c1,0,0,0,0,0,-,RECQ1 conf=0;ADP FP counter=0
COc1ccc(CNc2nc(NCc3ccc(OC)cc3)c3ncn(C4CCCCC4)c3n2)cc1,-,0,0,0,0,-,
COc1ccc2[nH]cc(CCNc3ncnc4ccc(-c5cccnc5)cc34)c2c1,-,0,0,0,-,-,
Cc1ccc(CSC2=Nc3sccc3C3=NC(=O)CN23)cc1,0,32µM,0,0,0,0,
C=CCn1c(=O)/c(=C/c2ccc(C)o2)s/c1=C(/C#N)C(=O)c1ccccc1,0,32µM,0,0,0,?,
Cc1cccc(N2CCN(c3nc4ccccc4c4nnc(C)n34)CC2)c1C,0,-,0,-,0,-,
COC(=O)Nc1ccc(S(=O)(=O)N2CCCC(C(=O)N3CC(C)OC(C)C3)C2)cc1 (configuration not stated),0,0,0,0,-,-,RECQ1 conf=0;ADP FP counter=0
Cc1ccc(NS(=O)(=O)c2ccc3c(c2)CCC(=O)N3)cc1F,-,-,-,-,0,-,
CNc1ccc(/C=C/C(=O)c2ccc(C)cc2)cc1[N+](=O)[O-],0,?,0,0,0,0,
O=C(c1ccccc1O)N(Cc1ccco1)Cc1cccs1,-,-,-,-,0,-,
COc1ccc(NC(=O)/C(Cl)=C(/Cl)S(=O)Cc2ccc(Cl)cc2)cn1 (configuration not stated),0,35µM,0,0,0,0,
Cc1cc(=O)oc2c(CN3CCC(C)CC3)c(O)c(Cl)cc12,0,28µM,0,?,?,?,
C=CCSc1nc(=O)n2ccccc2n1,0,0,0,0,0,-,
CC1=Nc2ccccc2N=C(NC(=O)CSc2nnnn2-c2ccccc2)C1c1ccccc1 (configuration not stated),0,0,0,0,0,-,RECQ1 conf=0;ADP FP counter=0
CCN(CC)CCOc1c(Br)ccc2c1sc1nc3n(c(=O)c12)CCC3,50µM,?,0,0,-,0,
COc1ccc(/C=C2\SC(=O)N(CC(=O)NNC(=O)c3ccccc3O)C2=O)cc1,0,2.8µM,0,0,0,?,
CCN(CC)c1ccc(/C=N/NC(=S)NCc2ccccc2)cc1,0,7.1µM,0,0,0,-,RECQ1 conf=0;ADP FP counter=0
